# Measured values from PubChem BioAssay AID1159580 (chemical genetic matrix, 2015).
# Out of some 5,500 compounds screened, about 2,000 (36%) were called active. About 18% were inconclusive and are not listed. The list shows a part of the results. Unmarked numbers belong to inactive results. No stated cut-off is given here; in the data, active means normalized growth mostly below about 0.91 (no sharp cut-off); inconclusive means no clear call, values can overlap the other calls; inactive means mostly above about 0.92.
# Test: chemical genetic growth profiling, strain panel (AID 1159580);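 further: tested at 20 µM; growth read once vehicle control cultures reached saturation at 30 °C; 1 = growth at the plate median or of vehicle wells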
# Details: S. cerevisiae deletion strains, growth OD
# [1] = locus YDL101C, strain DUN1, stronger effect = lower value
# [2] = locus YHR030C, strain SLT2, stronger effect = lower value
# [3] = locus YGR078C, strain PAC10, stronger effect = lower value
# [4] = locus YNL153C, strain GIM3, stronger effect = lower value
# [5] = locus YPL055C, strain LGE1, stronger effect = lower value
# [6] = locus YPL241C, strain CIN2, stronger effect = lower value
smiles,measurement,setting,value
O=C(C=C(O)c1ccc(Br)cc1)C(=O)Nc1ccccc1,normalized growth,"locus YAR019C, strain CDC15, stronger effect = lower value",0.489 (active)
same,normalized growth,"locus YBL105C, strain PKC1, stronger effect = lower value",0.637 (active)
same,normalized growth,"locus YBR135W, strain CKS1, stronger effect = lower value",0.686 (active)
same,normalized growth,"locus YBR136W, strain MEC1, stronger effect = lower value",0.851 (active)
same,normalized growth,"locus YBR160W, strain CDC28, stronger effect = lower value",0.893 (active)
same,normalized growth,"locus YDL017W, strain CDC7, stronger effect = lower value",0.683 (active)
same,normalized growth,"locus YDL028C, strain MPS1, stronger effect = lower value",0.834 (active)
same,normalized growth,[1],0.379 (active)
same,normalized growth,"locus YDL108W, strain KIN28, stronger effect = lower value",0.874 (active)
same,normalized growth,"locus YDL132W, strain cdc53, stronger effect = lower value",0.76 (active)
same,normalized growth,"locus YDL214C, strain PRR2, stronger effect = lower value",0.145 (active)
same,normalized growth,"locus YDR052C, strain DBF4, stronger effect = lower value",0.849 (active)
same,normalized growth,"locus YDR054C, strain cdc34, stronger effect = lower value",0.581 (active)
same,normalized growth,"locus YDR226W, strain ADK1, stronger effect = lower value",0.869 (active)
same,normalized growth,"locus YDR477W, strain SNF1, stronger effect = lower value",0.105 (active)
same,normalized growth,"locus YER123W, strain YCK3, stronger effect = lower value",0.124 (active)
same,normalized growth,"locus YER133W, strain GLC7, stronger effect = lower value",0.229 (active)
same,normalized growth,"locus YFL009W, strain cdc4, stronger effect = lower value",0.7 (active)
same,normalized growth,"locus YFL029C, strain CAK1, stronger effect = lower value",0.439 (active)
same,normalized growth,"locus YFR003C, strain YPI1, stronger effect = lower value",0.718 (active)
same,normalized growth,"locus YFR019W, strain FAB1, stronger effect = lower value",0.128 (active)
same,normalized growth,"locus YFR028C, strain CDC14, stronger effect = lower value",0.448 (active)
same,normalized growth,"locus YGR040W, strain KSS1, stronger effect = lower value",0.109 (active)
same,normalized growth,"locus YGR052W, strain FMP48, stronger effect = lower value",0.132 (active)
same,normalized growth,"locus YGR092W, strain DBF2, stronger effect = lower value",0.104 (active)
same,normalized growth,[2],0.148 (active)
same,normalized growth,"locus YHR079C, strain IRE1, stronger effect = lower value",0.159 (active)
same,normalized growth,"locus YHR082C, strain KSP1, stronger effect = lower value",0.136 (active)
same,normalized growth,"locus YHR205W, strain SCH9, stronger effect = lower value",0.0311 (active)
same,normalized growth,"locus YIL147C, strain SLN1, stronger effect = lower value",0.848 (active)
same,normalized growth,"locus YJL095W, strain BCK1, stronger effect = lower value",0.136 (active)
same,normalized growth,"locus YJL128C, strain PBS2, stronger effect = lower value",0.483 (active)
same,normalized growth,"locus YJL157C, strain FAR1, stronger effect = lower value",0.113 (active)
same,normalized growth,"locus YJR016C, strain ILV3, stronger effect = lower value",0.156 (active)
same,normalized growth,"locus YJR066W, strain TOR1 (second series), stronger effect = lower value",0.115 (active)
same,normalized growth,"locus YJR066W, strain TOR1, stronger effect = lower value",0.122 (active)
same,normalized growth,"locus YKL048C, strain ELM1, stronger effect = lower value",0.136 (active)
same,normalized growth,"locus YKL067W, strain YNK1, stronger effect = lower value",0.127 (active)
same,normalized growth,"locus YKL101W, strain HSL1, stronger effect = lower value",0.103 (active)
same,normalized growth,"locus YKL193C, strain SDS22, stronger effect = lower value",0.761 (active)
same,normalized growth,"locus YKL203C, strain TOR2, stronger effect = lower value",0.142 (active)
same,normalized growth,"locus YLR113W, strain HOG1, stronger effect = lower value",0.145 (active)
same,normalized growth,"locus YLR133W, strain CKI1, stronger effect = lower value",0.127 (active)
same,normalized growth,"locus YLR403W, strain SFP1, stronger effect = lower value",0.00467 (active)
same,normalized growth,"locus YML070W, strain DAK1, stronger effect = lower value",0.129 (active)
same,normalized growth,"locus YMR001C, strain CDC5, stronger effect = lower value",0.449 (active)
same,normalized growth,"locus YMR205C, strain PFK2 (second series), stronger effect = lower value",0.118 (active)
same,normalized growth,"locus YMR277W, strain FCP1, stronger effect = lower value",0.728 (active)
same,normalized growth,"locus YNL006W, strain LST8, stronger effect = lower value",0.158 (active)
same,normalized growth,"locus YNL020C, strain ARK1, stronger effect = lower value",0.109 (active)
same,normalized growth,"locus YNL161W, strain CBK1, stronger effect = lower value",0.77 (active)
same,normalized growth,"locus YNL183C, strain NPR1, stronger effect = lower value",0.131 (active)
same,normalized growth,"locus YNL207W, strain RIO2, stronger effect = lower value",0.824 (active)
same,normalized growth,"locus YNL222W, strain SSU72, stronger effect = lower value",0.786 (active)
same,normalized growth,"locus YNL307C, strain MCK1 (second series), stronger effect = lower value",0.114 (active)
same,normalized growth,"locus YOL078W, strain AVO1, stronger effect = lower value",0.76 (active)
same,normalized growth,"locus YOL136C, strain PFK27, stronger effect = lower value",0.109 (active)
same,normalized growth,"locus YOR061W, strain CKA2, stronger effect = lower value",0.0904 (active)
same,normalized growth,"locus YOR119C, strain RIO1, stronger effect = lower value",0.134 (active)
same,normalized growth,"locus YOR231W, strain MKK1, stronger effect = lower value",0.14 (active)
same,normalized growth,"locus YOR329C, strain SCD5, stronger effect = lower value",0.79 (active)
same,normalized growth,"locus YPL031C, strain PHO85, stronger effect = lower value",0.105 (active)
same,normalized growth,"locus YPL153C, strain RAD53, stronger effect = lower value",0.103 (active)
same,normalized growth,"locus YPL204W, strain HRR25, stronger effect = lower value",0.114 (active)
same,normalized growth,"locus YPL209C, strain IPL1, stronger effect = lower value",0.646 (active)
same,normalized growth,"locus YPL256C, strain CLN2, stronger effect = lower value",0.17 (active)
same,normalized growth,"locus YPR025C, strain CCL1, stronger effect = lower value",0.871 (active)
same,normalized growth,"locus YPR106W, strain ISR1, stronger effect = lower value",0.513 (active)
same,normalized growth,"locus YPR111W, strain DBF20, stronger effect = lower value",0.724 (active)
same,normalized growth,"strain NNK1, stronger effect = lower value",0.106 (active)
same,normalized growth,"strain TSCII, stronger effect = lower value",0.39 (active)
O=C(Nc1ccccc1C(=O)Nc1ccc(Br)cc1)c1ccccc1,normalized growth,"locus YAL013W, strain DEP1, stronger effect = lower value",1.01
same,normalized growth,"locus YBR229C, strain ROT2, stronger effect = lower value",1.02
same,normalized growth,[1],1.05
same,normalized growth,"locus YDR150W, strain NUM1, stronger effect = lower value",1
same,normalized growth,"locus YEL061C, strain CIN8, stronger effect = lower value",0.998
same,normalized growth,[3],1.02
same,normalized growth,"locus YGR229C, strain SMI1, stronger effect = lower value",1.03
same,normalized growth,[2],1.03
same,normalized growth,"locus YHR087W, strain rtc3, stronger effect = lower value",1.03
same,normalized growth,"locus YJL187C, strain SWE1, stronger effect = lower value",1.01
same,normalized growth,"locus YJR043C, strain POL32, stronger effect = lower value",1.03
same,normalized growth,"locus YJR075W, strain HOC1, stronger effect = lower value",0.997
same,normalized growth,"locus YKL190W, strain CNB1, stronger effect = lower value",1.03
same,normalized growth,"locus YLR039C, strain RIC1, stronger effect = lower value",1.02
same,normalized growth,"locus YLR058C, strain SHM2 (second series), stronger effect = lower value",1.02
same,normalized growth,"locus YLR085C, strain ARP6, stronger effect = lower value",1
same,normalized growth,"locus YLR262C, strain YPT6, stronger effect = lower value",1.03
same,normalized growth,"locus YML094W, strain GIM5, stronger effect = lower value",1.01
same,normalized growth,"locus YMR219W, strain ESC1, stronger effect = lower value",1.01
same,normalized growth,"locus YMR263W, strain SAP30, stronger effect = lower value",1.03
same,normalized growth,[4],1.03
same,normalized growth,"locus YNL298W, strain CLA4 (second series), stronger effect = lower value",1.06
same,normalized growth,"locus YNL322C, strain KRE1, stronger effect = lower value",1.02
same,normalized growth,"locus YNR030W, strain Alg12, stronger effect = lower value",1.02
same,normalized growth,[5],1.08
same,normalized growth,[6],1.01
same,normalized growth,"locus YPR135W, strain CTF4, stronger effect = lower value",1.17
c1ccc2cc(CC3=NCCN3)ccc2c1,normalized growth,"locus YAL040C, strain CLN3, stronger effect = lower value",1.01
same,normalized growth,"locus YCL061C, strain MRC1 (second series), stronger effect = lower value",1
same,normalized growth,"locus YDR363W, strain ESC2, stronger effect = lower value",1.02
same,normalized growth,"locus YER002W, strain NOP16, stronger effect = lower value",0.998
same,normalized growth,[3],1.01
same,normalized growth,"locus YMR307W, strain GAS1, stronger effect = lower value",1
same,normalized growth,"locus YNL128W, strain TEP1, stronger effect = lower value",1
same,normalized growth,[4],0.982
same,normalized growth,"locus YNL175C, strain NOP13, stronger effect = lower value",1.01
same,normalized growth,"locus YNL197C, strain WHI3, stronger effect = lower value",1.02
same,normalized growth,"locus YNL224C, strain SQS1, stronger effect = lower value",1.01
same,normalized growth,"locus YOR083W, strain WHI5 (second series), stronger effect = lower value",1
same,normalized growth,[5],1.01
same,normalized growth,[6],0.996
